Test results reported in PubChem BioAssay (NCI).
This is part of a sample that, as a whole, favours compounds with a hit. Of some 83,000 tested, about 20% had one in any assay.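 How to read the values: 0–100, growth inhibition (40 = 60% inhibited); 0, no net growth; -100 to 0, cell death (-40 = 40% of starting cells died; -100 = all dead).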 A number with no mark means an inactive call. The source made the active and inactive calls. How the source made its calls: active means growth percent below 10; inactive means the rest.

How the values were obtained:
Experiment in all cases: NCI-60 one-dose screen, 48 h (100 = growth as untreated, 0 = no growth, -100 = all killed)
Conditions in all cases: 10 µM unless noted
RPMI-8226 leukemia = tested on: RPMI-8226 leukemia
OVCAR-8 ovarian = tested on: OVCAR-8 ovarian
OVCAR-5 ovarian = tested on: OVCAR-5 ovarian
OVCAR-4 ovarian = tested on: OVCAR-4 ovarian
SK-OV-3 ovarian = tested on: SK-OV-3 ovarian
IGROV1 ovarian = tested on: IGROV1 ovarian
OVCAR-3 ovarian = tested on: OVCAR-3 ovarian
HS 578T breast = tested on: HS 578T breast
NCI/ADR-RES ovarian = tested on: NCI/ADR-RES ovarian
T-47D breast = tested on: T-47D breast

C=CCOc1ccc2c(c1)CC[C@@H]1[C@@H]2CC[C@@]2(C)[C@H]1CC[C@]2(C)O
growth (RPMI-8226 leukemia): 51.8% | growth (OVCAR-8 ovarian): 66.4% | growth (OVCAR-5 ovarian): 75.3% | growth (OVCAR-4 ovarian): 89.4% | growth (SK-OV-3 ovarian): 93.9% | growth (IGROV1 ovarian): 104% | growth (OVCAR-3 ovarian): 111% | growth (HS 578T breast): 93% | growth (NCI/ADR-RES ovarian): 90.5% | growth (T-47D breast): 79.9%

c1ccc(N2CCN(c3nncc4ccccc34)CC2)nc1
growth (RPMI-8226 leukemia): 107% | growth (OVCAR-8 ovarian): 97.8% | growth (OVCAR-5 ovarian): 105% | growth (OVCAR-4 ovarian): 109% | growth (SK-OV-3 ovarian): 104% | growth (IGROV1 ovarian): 116% | growth (OVCAR-3 ovarian): 99.9% | growth (HS 578T breast): 109% | growth (NCI/ADR-RES ovarian): 109% | growth (T-47D breast): 101%

Fc1ccc([C@@H]2CCNC[C@H]2COc2ccc3c(c2)OCO3)cc1
growth (RPMI-8226 leukemia): 32.9% | growth (OVCAR-8 ovarian): 95.9% | growth (OVCAR-5 ovarian): 73.5% | growth (OVCAR-4 ovarian): 90% | growth (SK-OV-3 ovarian): 90.8% | growth (IGROV1 ovarian): 72% | growth (OVCAR-3 ovarian): 81.3% | growth (HS 578T breast): 82.8% | growth (NCI/ADR-RES ovarian): 86.3% | growth (T-47D breast): 63.7%

CN1CCN(CC(=O)Nc2nc3c(s2)Nc2cc(Cl)c(Cl)cc2NC3=O)CC1
growth (RPMI-8226 leukemia): 108% | growth (OVCAR-8 ovarian): 99.3% | growth (OVCAR-5 ovarian): 113% | growth (OVCAR-4 ovarian): 116% | growth (SK-OV-3 ovarian): 99% | growth (IGROV1 ovarian): 110% | growth (OVCAR-3 ovarian): 115% | growth (HS 578T breast): 107% | growth (NCI/ADR-RES ovarian): 109% | growth (T-47D breast): 98.1%

COC1CC2CCC(C)C(O)(O2)C(=O)C(=O)N2CCCCC2C(=O)OC(C(C)CC2CCC(O)C(OC)C2)CC(=O)C(C)C=C(C)C(O)C(OC)C(=O)C(C)CC(C)/C=C/C=C/C=C1C (stereo not given)
growth (RPMI-8226 leukemia): 23.5% | growth (OVCAR-8 ovarian): 38.2% | growth (OVCAR-5 ovarian): 59.2% | growth (OVCAR-4 ovarian): 34.5% | growth (SK-OV-3 ovarian): 52.9% | growth (IGROV1 ovarian): 15.5% | growth (OVCAR-3 ovarian): 50% | growth (HS 578T breast): 45.2% | growth (NCI/ADR-RES ovarian): 49.1% | growth (T-47D breast): 31.1%

Cc1cc2c(C#N)n3c(c2cc1C)C(=O)C(c1ccccc1)Oc1ccccc1-3 (stereo not given)
growth (RPMI-8226 leukemia): 29.6% | growth (OVCAR-8 ovarian): 23.6% | growth (OVCAR-5 ovarian): 48.6% | growth (OVCAR-4 ovarian): 22.4% | growth (SK-OV-3 ovarian): 39.6% | growth (IGROV1 ovarian): 48.8% | growth (OVCAR-3 ovarian): 25.3% | growth (HS 578T breast): 46.2% | growth (NCI/ADR-RES ovarian): 25.8% | growth (T-47D breast): 15.2%

N=c1ccn2c(n1)O[C@@H]1[C@@H](O)[C@H](CO)O[C@@H]12
growth (RPMI-8226 leukemia): 94.4% | growth (OVCAR-8 ovarian): 25.7% | growth (OVCAR-5 ovarian): 81% | growth (OVCAR-4 ovarian): 76.7% | growth (SK-OV-3 ovarian): 61.7% | growth (IGROV1 ovarian): 71.4% | growth (OVCAR-3 ovarian): 87.5% | growth (HS 578T breast): 99% | growth (NCI/ADR-RES ovarian): 41.6% | growth (T-47D breast): 92.7%

N#CCCCCCn1c2ccccc2c2c3c(c4c5ccccc5[nH]c4c21)C(=O)N(O)C3=O
growth (RPMI-8226 leukemia): -18.3% (active) | growth (OVCAR-8 ovarian): 7.06% (active) | growth (OVCAR-5 ovarian): -18.3% (active) | growth (OVCAR-4 ovarian): 19.5% | growth (SK-OV-3 ovarian): 41.3% | growth (IGROV1 ovarian): -1.36% (active) | growth (OVCAR-3 ovarian): -13.4% (active) | growth (HS 578T breast): 19.8% | growth (NCI/ADR-RES ovarian): 67.9% | growth (T-47D breast): 14.2%

CN(C)c1nc(N)nc(Cn2c(-c3nonc3N)nc3ccccc32)n1
growth (RPMI-8226 leukemia): 87.9% | growth (OVCAR-8 ovarian): 91.9% | growth (OVCAR-5 ovarian): 90.6% | growth (OVCAR-4 ovarian): 87.8% | growth (SK-OV-3 ovarian): 88.8% | growth (IGROV1 ovarian): 95.7% | growth (OVCAR-3 ovarian): 98% | growth (HS 578T breast): 77.4% | growth (NCI/ADR-RES ovarian): 73.6% | growth (T-47D breast): 89.7%

CN(CC(=O)Nc1nc2ccccc2[nH]1)S(=O)(=O)c1ccc(Cl)cc1
growth (RPMI-8226 leukemia): 57.5% | growth (OVCAR-8 ovarian): 95.2% | growth (OVCAR-5 ovarian): 96.4% | growth (OVCAR-4 ovarian): 93.6% | growth (SK-OV-3 ovarian): 96.5% | growth (IGROV1 ovarian): -28.9% (active) | growth (OVCAR-3 ovarian): 91% | growth (HS 578T breast): 87.2% | growth (NCI/ADR-RES ovarian): 88.3% | growth (T-47D breast): 77%

Cc1c(NCc2nnc3n(Cc4ccccc4)c(=O)c4c5c(sc4n23)CCCC5)c(=O)n(-c2ccccc2)n1C
growth (RPMI-8226 leukemia): 97.5% | growth (OVCAR-8 ovarian): 86.3% | growth (OVCAR-5 ovarian): 107% | growth (OVCAR-4 ovarian): 74.7% | growth (SK-OV-3 ovarian): 120% | growth (IGROV1 ovarian): 79.2% | growth (OVCAR-3 ovarian): 87.3% | growth (HS 578T breast): 90.7% | growth (NCI/ADR-RES ovarian): 85.6% | growth (T-47D breast): 84%

Cc1c(C(N)=O)sc2ncn(CC(=O)Nc3ccc(Cl)cc3)c(=O)c12
growth (RPMI-8226 leukemia): 101% | growth (OVCAR-8 ovarian): 105% | growth (OVCAR-5 ovarian): 85.5% | growth (OVCAR-4 ovarian): 110% | growth (SK-OV-3 ovarian): 106% | growth (IGROV1 ovarian): 533% | growth (OVCAR-3 ovarian): 122% | growth (HS 578T breast): 139% | growth (NCI/ADR-RES ovarian): 102% | growth (T-47D breast): 102%

COC(=O)[C@]12CC[C@@H](C)[C@H](C)[C@@H]1C1=CC[C@@H]3[C@@]4(C)C=C(O)C(=O)[C@@]5(C)COC(=C54)C[C@@]3(C)[C@]1(C)CC2
growth (RPMI-8226 leukemia): -56.5% (active) | growth (OVCAR-8 ovarian): -20.5% (active) | growth (OVCAR-5 ovarian): -26.9% (active) | growth (OVCAR-4 ovarian): -39.1% (active) | growth (SK-OV-3 ovarian): -20.8% (active) | growth (IGROV1 ovarian): -23.5% (active) | growth (OVCAR-3 ovarian): -92% (active) | growth (HS 578T breast): -18.8% (active) | growth (NCI/ADR-RES ovarian): -42.8% (active) | growth (T-47D breast): -25.8% (active)
